Compound activity from PubChem.
In the library only some 12% were active in any assay of this set; here they are far more common.
Sm TGR block: qHTS Assay for the Inhibitors of Schistosoma Mansoni Peroxiredoxins. Schistosoma mansoni thioredoxin glutathione reductase (TGR), Q962Y6. purified TGR, DTNB reduction, TNB absorbance 405 nm. Potency, µM (series often up to 114 µM), inactives show at the highest dose activity change, negative = inhibition, usual class: inhibitors. 360,000 tested, 3% active. AID 485364, 2010; active means well fitted inhibition curve with a large enough effect; inconclusive means small, poorly fitted or top-dose-only effect; inactive means no such curve, though single readings can be large or run the other way; further: potency means the concentration at half of the fitted maximal effect; on the % scale 0 is the no-effect control and ±100 the full control effect; nearly all actives have a fitted effect of over 60% in size
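Kinetic colorimetric format: TGR-catalysed, NADPH-driven DTNB reduction monitored via TNB absorbance. Enzyme dispensed at 20 nM; compound exposure 15 min at room temperature before reaction start.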
Cycloheximide cs: Cycloheximide Counterscreen for Small Molecule Inhibitors of Shiga Toxin; cell reporter, cycloheximide protein synthesis inhibition counterscreen; max response, %; 300,000 tested, 12% active; in the data active means max response mostly above about 13%, no sharp cut-off; inactive means mostly below about 14%; further: read at 38.3 µM for the half of the compounds with a filed dose; 0% is about no effect
FMDV antiviral: High Throughput Screening for Foot and Mouth Disease Virus Antivirals; FMDV antiviral cell-based qHTS; Potency, µM (top dose mostly 57.9 µM), inactives show top-dose activity change, negative = inhibition, hits mostly inhibitors; 410,000 tested, 1.2% active; AID 1159524, 2015; calls by dose curve; tested in HEK293T cells; further: read-out not given here; potency means the concentration at half of the fitted maximal effect; on the % scale 0 is the no-effect control and ±100 the full control effect; nearly all actives have a fitted effect of over 45% in size
Shiga inhibitor: A qHTS for Small Molecule Inhibitors of Shiga Toxin. Vero cells, Shiga toxin protein synthesis inhibition reporter. inhibition, % at 38.7 µM. 290,000 tested, 9.2% active. AID 2315, 2010; in the data active means inhibition mostly above about 28%, no sharp cut-off; inactive means mostly below about 43%; further: 0% is about no effect
Starred values were filed as active, the others as inactive; u = inconclusive; x = not tested or not shown; [ ] = another dose, or the depositor's remark.

SMILES	Sm TGR block	Cycloheximide cs	FMDV antiviral	Shiga inhibitor
CCCCCC(=O)Nc1ccc2ccccc2c1	-2%	50*	57%	61*
CCOC(=O)c1ccc(NC(=S)N2CCN(CCO)CC2)cc1	-1%	6	12%	-4
CCc1ccccc1Nc1nn2c(=O)c3ccc(C(=O)NC4CCC(C)CC4)cc3nc2s1 (stereo not given)	2%	x	0%	x
Cc1ccc(-c2nc3ccccc3[nH]2)cc1NC(=O)COc1cccc(C)c1C	1%	x	-5%	x
O=C(O)c1cc(-c2ccco2)nc2ccc(Br)cc12	0.71µM*	6	5%	4
Cc1cccnc1Nc1nc(-c2ccc(F)cc2)cs1	3%	57*	-18%	103*
Cc1cccc(NC(=O)CCc2c(C)nn(-c3ccc(N4CCOCC4)nn3)c2C)c1	-20%	23*	19%	40*
O=[N+]([O-])c1c(NCCO)cc(N2CCC3(CC2)OCCO3)c2nonc12	-3%	-1	-13%	9
Nc1ccc(C(=O)N/N=C/c2cn(Cc3ccccc3)c3ccccc23)cc1	-2%	17*	-18%	16
CCCCCCSc1cccc(-c2nc3ccccn3c2NCc2ccccc2)c1	x	x	25µM*	x
COC(=O)N/N=C(\CCC(=O)O)c1cccs1	12%	15*	-16%	14
Cc1ccc(C)c(OCc2cc(C(=O)N3CC[C@H](O)C3)no2)c1	-8%	34*	32%	92*
O=C(OCc1nc2ccccc2s1)c1cnccn1	-19%	32*	56%	93*
COc1cc(NC(=O)CSc2nc3nc(C)c(Cc4ccccc4)c(C)n3n2)cc(OC)c1OC	5%	x	u	x
Cc1ccc(Cn2nnc(C(=O)Nc3cccc(C)c3C)c2N)cc1	0%	2	-23%	-2
CSc1ncc(C(=O)N2CCN(c3cccc(C(F)(F)F)c3)CC2)c(C)n1	4%	x	-18%	x
CC(C)NC(=O)N1CC[C@@]2(CCCN(S(=O)(=O)c3ccccc3)C2)C1	x	x	-3%	x
N#C/C(=C\c1ccc(O)cc1)C(=O)O (tested in a mixture with another compound)	x	x	0%	x
C=CCN1C=CC(=C/C=C(/C#N)C(=O)OCC)C=C1	2%	34*	-4%	47
Cc1cc(C)n(CCc2nc3c4ccccc4nc(SCc4ccc(Cl)cc4)n3n2)n1	5%	x	-4%	x
COc1cccc2cc(C(=O)N3CCN(c4ncccn4)CC3)c(=O)oc12	-6%	14*	17%	15
NC(=O)CSc1nc(C2CC2)nc2sc3c(c12)CCCC3	0%	19*	13%	47*
COc1ccc(C(=O)/C=C/C(=O)N(CC(=O)NCCC(C)C)Cc2cccs2)c(O)c1	2.8µM*	7	3.5µM*	-5
CCCCCCCCCCCCOCCOCCOCCOCCOCCOCCOCCOCCOCCO	x	-1	x	6
COc1ccc(CNC(=O)Cn2ccc3cc(S(=O)(=O)N4CCCCCC4)ccc32)c(OC)c1	24%	x	-5%	x
SMILES	Sm TGR block	Cycloheximide cs	FMDV antiviral	Shiga inhibitor
O=C(CN1C(=O)c2ccccc2C1=O)Nc1sc2c(c1C(=O)NCc1ccco1)CCCC2	-20%	4	-5%	8
O=C(CC1C(=O)NCCN1Cc1ccccc1C(F)(F)F)NC1CCC1 (stereo not given)	40µM*	1	-20%	-3
COc1ccc(-c2ccc(-c3cc(=O)oc4cc(OC)c(OC)c(OC)c34)cc2)cc1F	x	30*	-6%	79*
Fc1ccccc1-c1nc2ccccc2[nH]1	0%	39*	40%	111*
CCN(Cc1ccccc1)C(=O)c1cc(-c2ccccc2)n[nH]1	-5%	x	78%	x
CCOC(=O)c1sc(=NC(=O)C2CC2)n(C)c1C	8%	19	25%	13
CC1CN(C2CCN(S(=O)(=O)c3ccc(F)cc3)CC2)CC(C)O1 (stereo not given)	40µM*	12	-12%	-12
COc1ccc(-n2ncc(C(=O)N3CCN(Cc4ccccc4)CC3)c2C2CCN(C(=O)OC(C)(C)C)CC2)cc1	2%	x	-13%	x
CN(C(=O)Oc1ccc(F)cc1)c1ccccc1	-3%	-2	20%	-3
O=C(Nc1cccc([N+](=O)[O-])c1)Nc1ccc2c(c1)OCCO2	x	33*	24%	53
COc1cc(/C=C2/SC(=S)N(CC(=O)O)C2=O)ccc1OC(=O)c1cccs1	1%	1	1%	-5
CC(C)c1ccc(NC(=O)CSc2nc(=O)n(Cc3ccccn3)c3c2CCC3)cc1	7%	x	0%	x
CCOC(=O)c1ccc(N2CCN(c3cc(C)ccc3C)CC2)c(NC(=O)Nc2ccccc2)c1	8%	x	-19%	x
Cn1nnnc1SCC1=C(C(=O)O)N2C(=O)C(NC(=O)C(O)c3ccccc3)C2SC1 (stereo not given)	x	x	2%	x
CCCc1cc(NC(=O)CCl)n(-c2ccccc2)n1	10µM*	11	u	-6
Cc1ccc(C)n1-c1ccc(C(=O)Nc2ccccc2)cc1	25µM*	34*	4%	98*
Cc1ccc(C(=O)NC(=S)Nc2cc(-c3nc4ccccc4s3)ccc2C)cc1	-17%	65*	43%	117*
CCC(OC(=O)C1=Cc2ccccc2OC1)C(=O)NCc1ccco1 (stereo not given)	5%	7	-29%	17
COc1cc(-c2nc3ccccn3c2/N=C/c2ccc(F)cc2)ccc1O	-14%	16*	19%	24
COc1ccc2nc(Nc3nc4cc5c(cc4s3)OCO5)sc2c1	-19%	23*	-4%	64*
CCS(=O)(=O)N1Cc2ccccc2CC1C(=O)Nc1nc2ccc(C)cc2s1 (stereo not given)	-1%	39*	18%	68*
O=C(NC1CCCCC1)c1cc2ccccc2cc1O	-4%	24*	-5%	34*
S=C1NC2(CCCC2)N=C1c1ccccc1	-3%	21*	-9%	39
CCCCc1nc2cc(C(=O)NC3CCOC(C)(C)C3)ccc2o1 (stereo not given)	4%	9	-7%	-1
Cc1ccc(/C=C/C(=O)OCC(=O)N(CC(C)C)c2c(N)n(Cc3ccccc3)c(=O)[nH]c2=O)o1	-32%	x	-5%	x
Cc1cc(-c2cccs2)n[nH]1	9%	14	0%	28
O=C(O)CCC(=O)Nc1cccc(-c2nc3ccccc3o2)c1	2%	0	30%	5
c1ccc2c(-c3nc4ccccc4[nH]3)cccc2c1	x	x	16%	x
COc1ccc(-n2c(=O)c3ccc(C(=O)NCc4ccc(C)cc4)cc3n(CC(=O)Nc3ccc(F)cc3)c2=O)cc1	3%	x	32%	x
CCOc1ccc(N2CC(c3nc(-c4cc(OC)c(OC)c(OC)c4)no3)CC2=O)cc1 (stereo not given)	-1%	x	-9%	x
